For experiment [1], the target named is Cytochrome P450 3A7 (Homo sapiens) (UniProt P24462). In words: Cytochrome P450 family 3 subfamily A member 7 (CYP3A7) small molecule antagonists: luciferase biochemical qHTS assay (AID 1963596). Also: % is scaled to controls: 0 for no effect and ±100 for the full control effect; nearly all actives have a fitted effect of over 40% in size. Conditions: P450-Glo CYP3A7 enzyme luminescence, 1 h; series mostly up to 57.4 µM. Summed up:
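P450-Glo luminescent assay: CYP3A7 enzyme converts a proluciferin substrate to luciferin, detected by luciferase reagent; light proportional to activity. Compounds in DMSO preincubated 10 min with enzyme-substrate mix at room temperature, then NADPH regeneration added for 1 h.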

Experiment [2] in a line: Viability qHTS for spleen associated tyrosine kinase inhibitor (SYKi) naive MV4-11 cells (AID 1963823). Also: nearly all actives have a fitted effect of over 40% in size. Also: potency is read from the fitted curve at half-maximal effect. Conditions: MV4-11 AML viability, CellTiter-Glo luminescence, 72 h; series mostly up to 45 µM. Summed up: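 Read-out: CellTiter-Glo luminescence. Exposure: 72 hr, 37 C, 5% CO2, 95% humidity. Cells: MV4-11 without SYK inhibitor history, 500/well, qHTS format.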
A general note: Quantitative high-throughput screening tests each substance at several concentrations.

A short description of experiment [3]: Viability qHTS for spleen associated tyrosine kinase inhibitor (SYKi) drug resistant MV4-11 cells (AID 1963824). Also: nearly all actives have a fitted effect of over 35% in size. Also: potency is read from the fitted curve at half-maximal effect. The following applies: SYKi-resistant MV4-11 viability, CellTiter-Glo, 72 h; series mostly up to 45 µM. Summed up: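 CellTiter-Glo luminescence, read 10 min after reagent addition, reports viability after a 72 hr compound exposure. Cells are an MV4-11 line made resistant to SYK inhibition, seeded at 500 per well onto compound-containing plates.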

Experiment [4] can be described thus: Cellular viability qHTS for adrenocortical cancer (ACC) cell line SW-13 (AID 1963989). Also: nearly all actives have a fitted effect of over 65% in size. Also: potency is read from the fitted curve at half-maximal effect.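 As to activity (max response): cells grown in serum-free medium with ITS supplement; % is scaled to controls: 0 for no effect and ±100 for the full control effect.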 The following applies: SW-13 ACC cells viability, CellTiter-Glo, 48 h; activity (max response): hits give low values. Put shortly: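 Compound titrations (up to 46 uM final, in DMSO) were applied to SW-13 cells for 48 h at 37C/5% CO2. Reading used CellTiter-Glo after 20 min at room temperature; fitted curves yielded IC50 and efficacy.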

A short description of experiment [5]: Quantitative highthroughput screen to assess conditional lethalithy of SEM cells grown in Human Plasma-Like Medium with dialyzed fetal bovine serum (HPLM+ds) (AID 1963882). Also: potency is read from the fitted curve at half-maximal effect; nearly all actives have a fitted effect of over 35% in size. The following applies: SEM B-ALL cells in HPLM+ds, CellTiter-Glo viability, 48 h; series mostly up to 45.8 µM. Put shortly: (§1)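 Each medium arm—HPLM with 10% dialyzed FBS, or RPMI1640 with 5 mM glucose and 10% untreated or dialyzed FBS—was screened against an 11-point, 3-fold compound titration for 48 h at 37 °C, with CellTiter-Glo luminescence as endpoint.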
A general note: ATP-based viability assays read luminescence as a measure of living cells.

A short description of experiment [6]: Quantitative highthroughput screen to assess conditional lethalithy of SEM cells grown in RPMI1640 with unreated serum (RPMI+s) (AID 1963883). Also: potency is read from the fitted curve at half-maximal effect; nearly all actives have a fitted effect of over 35% in size. Conditions: SEM B-ALL cells, CellTiter-Glo viability, 48 h; series mostly up to 45.8 µM. Put shortly: as §1
Experiment [7] in a line: Cellular viability qHTS for adrenocortical cancer (ACC) cell line NCI-H295R (AID 1963990). Also: potency is read from the fitted curve at half-maximal effect; nearly all actives have a fitted effect of over 60% in size. Conditions: CellTiter-Glo ATP luminescence, 48 h; series mostly up to 46.1 µM. Summed up:
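Readout: CellTiter-Glo luminescence, 20 min RT. Exposure: 48 h, 37C/5% CO2. Cells: NCI-H295R, ITS-DMEM serum-free. Range: up to 46 uM. Analysis: 4PL fit, IC50 plus efficacy.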

Molecules are shown by their SMILES. Where “and” joins values, the source holds several entries; their conditions need not be identical. Identical values can stand only once. Inconclusive results are not listed. Calls of active or inactive are those of the source. Calls follow the shape of the dose curve; as a rule, active = well fitted curve in the direction sought with a large enough effect; inconclusive = small, poorly fitted or top-dose-only effect, or another doubt; inactive = no such curve, though single readings can be large; an effect the other way counts as inactive or inconclusive.

Cytochrome P450 3A7 (Homo sapiens), sequence (P24462 whole entry, looked up): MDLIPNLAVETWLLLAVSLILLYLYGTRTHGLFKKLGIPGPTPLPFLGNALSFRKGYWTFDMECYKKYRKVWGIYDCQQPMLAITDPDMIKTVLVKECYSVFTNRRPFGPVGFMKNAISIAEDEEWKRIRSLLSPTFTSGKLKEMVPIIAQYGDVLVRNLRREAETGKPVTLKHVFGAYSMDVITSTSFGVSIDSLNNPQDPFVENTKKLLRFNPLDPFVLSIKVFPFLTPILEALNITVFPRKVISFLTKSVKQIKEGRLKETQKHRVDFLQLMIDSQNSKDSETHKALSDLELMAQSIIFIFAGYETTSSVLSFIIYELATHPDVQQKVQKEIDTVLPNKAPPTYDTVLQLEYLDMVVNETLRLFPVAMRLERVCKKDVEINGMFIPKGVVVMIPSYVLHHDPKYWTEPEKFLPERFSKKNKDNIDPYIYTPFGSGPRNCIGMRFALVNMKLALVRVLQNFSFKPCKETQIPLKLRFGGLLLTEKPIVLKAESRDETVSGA

In the case of `CCCNC(C)C(=O)Nc1c(C)csc1C(=O)OC` (configuration not stated), the Potency entry in experiment [1], in experiment [2] and in experiment [3] was “inactive” each time. In experiment [4], the activity (max response) is 8.19% (inactive).

`Nc1ncnc2c1C(=O)N(c1ccc(C3CCC(CC(=O)O)CC3)cc1)CCO2` (configuration not stated): the Potency entry in experiment [1], in experiment [2] and in experiment [3] was “inactive” each time. The activity (max response) in experiment [4] was 10.6% (inactive).

For `CCCc1ncc(C(=O)O)s1`, the Potency result in experiment [1], in experiment [2] and in experiment [3] was “inactive” each time. For the same molecule, in experiment [4], the activity (max response) was 8.93% (inactive).

On to `C[C@@H]1CCNC(=O)c2cc3ccc(C(=O)Nc4nc5ccccc5n4CCCN(C)C)cc3n21`, for which the Potency result in experiment [1] was “inactive”. In addition, the Potency in experiment [2] is 662 nM (active); in experiment [3], 820 nM (active); in experiment [4], 25100 nM (active).

`c1ccc2c(-c3cnn4cc(-c5ccc(N6CCNCC6)cc5)cnc34)ccnc2c1`: the Potency entry in experiment [1] was “inactive”. For the same molecule, the Potency in experiment [2] was 525 nM (active); in experiment [3], 833 nM (active); in experiment [5], 2640 nM (active); in experiment [6] it was 5260 nM (active); in experiment [4] it was 3980 nM (active); in experiment [7], 3160 nM (active).

Regarding `CC(C)NNC(=O)c1ccncc1`, the Potency result in experiment [1], in experiment [2] and in experiment [3] was “inactive” throughout. Besides, the activity (max response) in experiment [4] was 1.43% (inactive).

As for `Nc1nc2c(ncn2CCC(CO)CO)c(=O)[nH]1`, the Potency entry in experiment [1], in experiment [2] and in experiment [3] was “inactive” in each case. Besides, in experiment [4], the activity (max response) is -4.77% (inactive).

In the case of `Cc1ccc2c(n1)Oc1ccc(C(C)C(=O)OCC(=O)N(C)C)cc1C2` (configuration not stated), the Potency entry in experiment [1] and in experiment [3] was “inactive” in each case. Moreover, in experiment [2], the Potency was 11900 nM (active). The activity (max response) in experiment [4] is -7.34% (inactive) and -9.36% (inactive).

With `CCOC(=O)OC(C)OC1=C(C(=O)Nc2ccccn2)N(C)S(=O)(=O)c2ccccc21` (configuration not stated), the Potency entry in experiment [1], in experiment [2] and in experiment [3] was “inactive” in each case. In addition, the activity (max response) in experiment [4] was 1.88% (inactive).

For the molecule `CC(=O)Oc1cccc(C)c1`, the Potency result in experiment [1], in experiment [2] and in experiment [3] was “inactive” in each case. Also, in experiment [4], the activity (max response) is 17.7% (inactive).

With `Cn1cc(-c2ccc3c(c2)CCN3C(=O)Cc2cccc(C(F)(F)F)c2)c2c(N)ncnc21`, the Potency result in experiment [1] is “inactive”. The Potency is 731 nM (active) in experiment [2]; 2.06 µM (active) and 4.68 µM (active) in experiment [3]. In addition, the activity (max response) in experiment [4] was -1.75% (inactive).

(Values after PubChem BioAssay (NCATS).)
